Data on 62 compounds can be found in PubChem BioAssay AID504652 (National Center for Advancing Translational Sciences (NCATS), 2011).

Structures are written as SMILES. The campaign covered roughly 360,000 compounds. About 11,000 (3.1%) were called active. For the sample, actives were picked, then their nearest neighbours and some compounds at random. A number with no mark means an inactive call. No stated cut-off is given here; in the data, active means activity change below about -30%; inactive means the rest.
On the % scale 0 is the no-effect control and ±100 the full control effect.

Sequence of D(1A) dopamine receptor (Homo sapiens) (P21728 whole entry, looked up): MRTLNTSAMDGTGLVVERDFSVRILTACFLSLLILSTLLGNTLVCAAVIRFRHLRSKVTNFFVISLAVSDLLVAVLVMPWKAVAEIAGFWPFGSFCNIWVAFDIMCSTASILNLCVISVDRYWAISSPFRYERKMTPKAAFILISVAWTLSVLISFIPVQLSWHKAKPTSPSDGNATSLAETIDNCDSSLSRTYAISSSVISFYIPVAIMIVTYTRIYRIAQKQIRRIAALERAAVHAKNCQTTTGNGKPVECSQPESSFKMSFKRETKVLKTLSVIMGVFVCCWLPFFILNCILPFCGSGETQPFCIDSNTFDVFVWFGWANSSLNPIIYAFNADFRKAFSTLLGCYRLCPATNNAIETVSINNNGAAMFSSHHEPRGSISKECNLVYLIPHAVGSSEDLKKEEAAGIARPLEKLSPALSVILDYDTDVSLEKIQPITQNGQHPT

This test has as its target D(1A) dopamine receptor (Homo sapiens) (UniProt P21728). Briefly: Antagonist of Human D 1 Dopamine Receptor: qHTS. To be noted: HEK293 TREx D1 cells, calcium flux, dopamine EC80; at 10 µM; active compounds read low. The procedure, abridged: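 Calcium flux readout: force-coupled, inducible Hek293 Trex D1 line, cells induced overnight at 30 C with tetracycline, dye-loaded 30–90 min at RT. Antagonism scored against EC80 dopamine challenge given 180 s after compound.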
(In general: In qHTS, concentration-response curves come from the screen itself.)
Take `O=C(CC1NCCc2ccccc21)Nc1cccc(Cl)c1` (configuration not stated): the activity change, negative = inhibition was -31.7% (active). `COc1ccc(CC(=O)N2N=C(C)CC2(O)C(F)(F)F)cc1` (configuration not stated): the activity change, negative = inhibition was -2.03%. The same measure for `CCCN(C(=O)Cn1ncc2c([nH]c3ccc(C)cc32)c1=O)c1ccccc1C`: 11.2%. Consider `O=C(c1ccccc1)c1ccc(C(=O)N2CCN(c3ccccc3)CC2)cc1`, for which the activity change, negative = inhibition is -32.4% (active). The same measure for `Cc1cccc(C)c1-n1ncc(C(=O)NCCCN2CCCCC2)c1C1CCN(C(=O)OC(C)(C)C)CC1`: 40.2%; for `CC1CCCCN1CC(=O)N1CCCc2c1c(=O)oc1ccc(OCc3ccccc3)cc21` (configuration not stated): 4.23%; for `Cc1ccc(N2CCN(c3ccc([N+](=O)[O-])cn3)CC2)c(C)c1`: 8.06%. In the case of `C=C1c2c(Cl)ccc(O)c2C(O)=C2C(=O)[C@]3(O)C(O)=C(C(N)=O)C(=O)[C@@H](N(C)C)[C@@H]3[C@@H](O)C12` (some centres not stated), the activity change, negative = inhibition is -4.29%. The same measure for `COc1ccc2c(c1)c(=O)c(S(=O)(=O)c1ccc(F)cc1)cn2CC(=O)Nc1ccc(C)cc1C`: -20%; for `COc1ccc(OCC(=O)Nc2cccc(C(=O)OCc3cc(=O)n4nc(C)sc4n3)c2)cc1`: -3.25%; for `Cc1cc(C)c2nc(N(CCN(C)C)C(=O)/C=C/c3cccs3)sc2c1`: 6.71%. In the case of `CC(CNc1ccc([N+](=O)[O-])cc1)NC(=O)c1ccccc1Br` (configuration not stated) it was -2.12%; in that of `Cc1nn(C)c(C)c1NS(=O)(=O)c1ccc(OC(F)(F)F)cc1`, -90.7% (active); in that of `CCOC(=O)c1ccc(NC(=O)Cn2c(=O)n(-c3ccc(C)cc3)c(=O)c3c2cnn3C)cc1`, -7.04%. On to `CCOC(=O)c1ccc(N2C(=O)c3[nH]nc(-c4ccccc4)c3C2c2ccc(C(C)C)cc2)cc1` (configuration not stated), for which the activity change, negative = inhibition is 49.1%. The same measure for `O=C(CSc1nnc(-c2ccc(NS(=O)(=O)c3ccccc3)cc2)o1)NCC1CCCO1` (configuration not stated): -3.8%; for `CCCSc1ncc(Cl)c(C(=O)Nc2sc3c(c2C(=O)NCCOC)CCCC3)n1`: 3.43%.

As to `COc1ccc(C2=NOC(COC(=O)c3ccc4ccccc4n3)C2)cc1` (configuration not stated), the activity change, negative = inhibition is -39.5% (active). With `COc1ccc(CNC(=O)CC2Oc3ccc(C)cc3NC2=O)cc1` (configuration not stated), the activity change, negative = inhibition is 14%. Take `CN(C)c1ccc(NC(=O)CSc2nc(-c3ccco3)cc(C(F)(F)F)n2)cc1`: the activity change, negative = inhibition was -4.62%. For `COC(=O)c1ccccc1NC(=O)Cn1c(=O)cc(C)c2c(C)nn(-c3cccc(Cl)c3C)c21`, the activity change, negative = inhibition was 11.3%. With `CSc1ccc(NC(=O)Cn2nnnc2-c2ccccc2F)cc1`, the activity change, negative = inhibition was -8.36%. Regarding `CC1=C(C(=O)N2CCN(c3cccc(C(F)(F)F)c3)CC2)C2(CCCCC2)OC1=O`, the activity change, negative = inhibition was -3.32%. Take `Cc1cc(C(=O)OCC(=O)c2c(N)n(C)c(=O)n(C)c2=O)c(C)o1`: the activity change, negative = inhibition is -60.8% (active).

As for `Cc1ccc(N(CC(=O)NCC(C)c2ccccc2)S(=O)(=O)N(C)C)cc1` (configuration not stated), the activity change, negative = inhibition was -3.48%. In the case of `CCOC(=O)c1ccccc1NC(=O)c1sc2nc(-c3ccc(F)cc3)cn2c1C` it was 6.46%; in that of `COc1cc(C(=O)N/C(=C\c2cn(C)c3ccccc23)C(=O)N2CCOCC2)cc(OC)c1OC`, -33.6% (active). In the case of `Cc1cc(C)c2nc(NC(=O)C3CCCO3)sc2c1` (configuration not stated) it was -5.2%; in that of `COc1ccccc1N1CCN(C(=O)CCS(=O)(=O)c2ccc3c(c2)NC(=O)C(C)S3)CC1` (configuration not stated), 5.52%; in that of `COc1ccc(CCNc2ncnc3nc[nH]c23)cc1OC`, -23.9%. With `Cc1c(Cl)cccc1NC(=O)C1CCCN(c2ncnc3onc(C)c23)C1` (configuration not stated), the activity change, negative = inhibition is -3.12%. The same measure for `COc1ccccc1CNC(=O)CCn1c(=O)c2ccccc2n(CC(=O)Nc2ccc(Br)cc2F)c1=O`: 0.197%; for `COc1ccc(NC(=O)CC(NC(C)c2ccccc2)C(=O)O)cc1` (configuration not stated): -21.7%. With `COc1ccc(-c2c(C)c3ccc(O)c(CN4CCCC4)c3oc2=O)cc1OC`, the activity change, negative = inhibition is 3.24%. On to `Cc1cc(C(=O)Nc2ccc(C)c(S(=O)(=O)N3CCOCC3)c2)c2ccccc2n1`, for which the activity change, negative = inhibition was 11.4%. The same measure for `CCc1ccc(CNC(=O)c2cc3cc4ccc(OC)cc4nc3o2)cc1`: 2.97%; for `CC1CCCN(c2nc3c(S(=O)(=O)c4ccc(C(C)C)cc4)nnn3c3ccsc23)C1` (configuration not stated): -10.6%.

For the compound `O=C(CSc1n[nH]c(-c2cccnc2)n1)Nc1ccnc2ccccc12`, the activity change, negative = inhibition was -30.8% (active).

Turning to `Cc1ccc(C(=O)NC2CC(C)(C)NC(C)(C)C2)c(C)c1`, the activity change, negative = inhibition was -9.44%. The same measure for `O=S(=O)(c1ccc(SCc2ccc(Br)cc2)nc1)N1CCOCC1`: -43.1% (active); for `Cc1nc(CNS(=O)(=O)c2cc([N+](=O)[O-])ccc2C)cs1`: 8.15%; for `CC(Oc1ccc(Cl)cc1Cl)C(=O)/C=C/N(C)C` (configuration not stated): -37.2% (active).

With `O=C1/C(=C/c2ccc(F)cc2)SC(=S)N1NS(=O)(=O)c1ccccc1`, the activity change, negative = inhibition is -4.82%. The same measure for `O=C(C1CCCN(S(=O)(=O)c2cccc3nonc23)C1)N1CCN(c2ccccc2F)CC1` (configuration not stated): 10.7%. The same measure for `O=C1OC(OC(=O)c2ccccc2Br)C(N2CCOCC2)=C1Cl` (configuration not stated): 6.42%. Consider `Cc1ccc(-c2nn3c(=O)cc(CN4CCN(C(=O)Nc5cccc(C(F)(F)F)c5)CC4)nc3s2)cc1`, for which the activity change, negative = inhibition was 4.59%. The same measure for `CC(C)(C)OC(=O)N1CCC(c2c(C(=O)Nc3ccc4c(c3)OCO4)cnn2-c2ccccc2)CC1`: 1.48%; for `CC(=O)c1ccc(NC(=O)C2CCN(S(=O)(=O)c3c(C)noc3/C=C/c3ccc(C)cc3)CC2)cc1`: 0.387%.

For the compound `C/C(=C/c1ccccc1)C(=O)N1CCN(c2ccccc2)CC1`, the activity change, negative = inhibition is -2.86%. The same measure for `CC(C)CNS(=O)(=O)c1ccc(CCC(=O)NCc2ccc(Cl)cc2)cc1`: 3.95%. Regarding `Cc1cccc(-n2ncc(C(=O)N3CCN(c4ccc(Cl)cc4)CC3)c2C2CCN(C(=O)OC(C)(C)C)CC2)c1`, the activity change, negative = inhibition is 1.41%. As to `CCOC(=O)C1CCN(c2ncnc3c2c(-c2ccccc2)cn3-c2cccc(C)c2)CC1`, the activity change, negative = inhibition is 7.99%. With `Cc1cc(F)ccc1NS(=O)(=O)c1ccc(-n2cccn2)cc1`, the activity change, negative = inhibition was -14%. In the case of `CCOC(=O)N1CCN(C(=O)c2ccc(S(=O)(=O)Nc3cccc(C(F)(F)F)c3)cc2)CC1` it was -41.7% (active); in that of `O=C(CSc1nc2nccnc2c(=O)n1CCc1c[nH]c2ccccc12)Nc1ccccc1F`, -39.8% (active); in that of `COc1ccc(-n2nc(C(=O)NCCc3ccc(Cl)cc3)c3c4ccccc4n(C)c3c2=O)cc1Cl`, -3.18%. Consider `O=C(NCCc1ccc(Cl)cc1)c1ccc2nc(CCc3ccccc3)oc2c1`, for which the activity change, negative = inhibition was -1.03%. With `COc1cc(OC)c2ccc(=O)oc2c1C(CCN1CCN(c2ccccc2)CC1)c1ccc2c(c1)OCO2` (configuration not stated), the activity change, negative = inhibition was -83.8% (active). In the case of `CCCn1c2ccccc2c2cnn(CC(=O)NCC3CCN(Cc4ccc(C)cc4)CC3)c(=O)c21` it was -18.2%; in that of `Cc1cccc(OCCSc2nc3ccc(NC(=O)COc4ccccc4C)cc3s2)c1`, 5.79%; in that of `CC1CCCN(c2csc3ccc(F)cc3c2=O)C1` (configuration not stated), -8.32%. As to `Cc1c(CN2CC[C@@H](N3CCN(c4ccccn4)CC3)[C@H](O)C2)[nH]c2ccc(F)cc12`, the activity change, negative = inhibition is -30.2% (active).
